IMPase cell inh – IMPase inhibition in cells. AID 901. inhibition (IP1 accumulation), % at 46.1 µM. CHO-M1 cells, IP1 accumulation, HTRF TR-FRET ratio. 120,000 tested, under 10 active. P97697; active = well fitted curve in the direction sought with a large enough effect in the signal ratio, not every such curve was filed as active; inconclusive = small, poorly fitted or top-dose-only effect, or a change in a side signal; inactive = no such curve, though single readings can be large or run the other way; the % refers to the signal ratio;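 also: cells stimulated with carbachol in lithium chloride buffer; plate controls were DMSO basal wells for no effect and reference inhibitor wells for full effect; higher means more IMPase inhibition seen as more IP1 and lower FRET ratio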
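Cellular IMPase inhibition is scored as a rise in cytosolic IP1, detected by competitive TR-FRET between d2-labelled IP1 and a europium anti-IP1 antibody. M1-expressing CHO cells were stimulated with carbachol for 30 min at 37C, with lithium (50 mM LiCl) present in the buffer.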
PNC assembly inh – perinucleolar compartment assembly inhibition. PC3M PTB-GFP, PNC prevalence imaging, 16 h; hits give low values. 3.1% of 140,000 active. AID 2417. activity change (PNC), negative = inhibition, % at 10 µM;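 active = readout at or below -70, meaning at least 70% loss of cells showing the perinucleolar compartment, a nuclear body marking cancer cells; inconclusive = readout between -30 and a set limit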;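 also: plate controls were DMSO wells for no effect and camptothecin positive control wells for full effect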
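PC3M cells stably expressing PTB-GFP, 750–1000 cells/well, treated 16 h at 37 °C with compound (23 nl of library stock), in duplicate. After paraformaldehyde fixation and Hoechst stain, imaged at 20x; PNC prevalence scored by image analysis.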
NPSR antag – antagonists of human neuropeptide S receptor cAMP signaling; Q6W5P4; CHO-NPSR cells, cAMP TR-FRET, antagonist mode; Potency, µM (titrated, usually from 38.3 µM), for the others: at the top dose activity change, negative = inhibition, usual class: inhibitors; 1% of 220,000 active; AID 1461; also: potency is read from the fitted curve at half-maximal effect; nearly all actives have a fitted effect of over 50% in size
Target sequence (Q6W5P4 whole entry, looked up): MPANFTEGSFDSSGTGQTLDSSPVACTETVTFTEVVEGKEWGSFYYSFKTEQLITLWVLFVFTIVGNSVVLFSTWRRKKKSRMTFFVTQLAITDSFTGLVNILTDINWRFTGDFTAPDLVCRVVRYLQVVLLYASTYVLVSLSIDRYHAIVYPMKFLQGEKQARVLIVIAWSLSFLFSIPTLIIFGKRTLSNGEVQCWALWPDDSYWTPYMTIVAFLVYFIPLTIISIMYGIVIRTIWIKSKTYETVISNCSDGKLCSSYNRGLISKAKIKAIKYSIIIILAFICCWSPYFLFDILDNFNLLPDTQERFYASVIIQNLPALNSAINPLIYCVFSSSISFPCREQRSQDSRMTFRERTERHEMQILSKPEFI
IMPase Li cell – IMPase inhibition in cells with lithium potentiation | 0.35% of 210,000 active | Potency, µM (highest dose often 59.4 µM), without a hit: at the highest dose activity, negative = IMPase inhibition, hits mostly inhibitors | AID 1457 | CHO-M1 cells, IP1 TR-FRET (IP-One), carbachol + lithium;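 also: IP1 builds up when IMPase is blocked and the TR-FRET signal falls; potency is read from the fitted curve at half-maximal effect; plate controls were basal vehicle for no effect and high inhibitor control for full effect; nearly all actives have a fitted effect of over 50% in size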
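Readout is a homogeneous TR-FRET IP1 immunoassay (Ex 320, Em 665 and 620), where raised cytosolic IP1 lowers signal. Cells were CHO-M1 treated 30 min at 37C with test compounds plus a little lithium; AC50 values came from Hill-equation fitting.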
HPGD inh – inhibitors of human 15-hydroxyprostaglandin dehydrogenase (HPGD). 4.3% of 150,000 active. AID 894. purified HPGD, NADH fluorescence kinetic, PGE2 substrate. Potency, µM, for inactives: at the highest dose activity change, negative = inhibition, hits mostly inhibitors. P15428; active = well fitted inhibition curve with a large enough effect, not every such curve was filed as active; inconclusive = small, poorly fitted or top-dose-only effect, or another doubt; inactive = no such curve, though single readings can be large or run the other way; also: potency is read from the fitted curve at half-maximal effect
Target sequence (P15428 whole entry, looked up): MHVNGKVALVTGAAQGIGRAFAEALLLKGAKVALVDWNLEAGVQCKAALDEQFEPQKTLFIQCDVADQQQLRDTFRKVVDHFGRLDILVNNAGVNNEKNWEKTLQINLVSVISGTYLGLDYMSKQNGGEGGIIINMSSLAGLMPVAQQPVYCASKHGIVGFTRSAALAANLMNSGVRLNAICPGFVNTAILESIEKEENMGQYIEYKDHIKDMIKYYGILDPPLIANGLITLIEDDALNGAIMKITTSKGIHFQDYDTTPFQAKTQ
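NADH formation kinetics: reaction with 30 uM PGE2 and 1 mM NAD+ (final), 20 nM enzyme, Tris-HCl pH 8 with Tween 20, after 15 min compound preincubation at room temperature. Fluorescence change, last versus first of five reads.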
ALDH1A1 inh – ALDH1A1 (human) enzyme inhibition; Purified ALDH1A1, NADH fluorescence, propionaldehyde substrate; AID 1030; P00352; Potency, µM (series often up to 75.3 µM), for the others: top-dose activity, negative = inhibition, most hits filed as inhibitors; 7.3% of 220,000 active; active = well fitted inhibition curve with a large enough effect, not every such curve was filed as active; inconclusive = small, poorly fitted or top-dose-only effect, or another doubt; inactive = no such curve, though single readings can be large or run the other way;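 also: potency is read from the fitted curve at half-maximal effect; plate controls were no enzyme wells and a reference inhibitor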
Starred values were filed as active, the others as inactive; ? = inconclusive; nt = no result shown; [ ] = remark or other dose. This is a sample that favours compounds with a hit; in the whole collection about 11% have one here. Unless noted, calls follow the shape of the dose curve; as a rule, active = well fitted curve in the direction sought with a large enough effect; inconclusive = small, poorly fitted or top-dose-only effect, or another doubt; inactive = no such curve, though single readings can be large; an effect the other way counts as inactive or inconclusive. Unless noted, % is scaled to controls: 0 for no effect and ±100 for the full control effect.

SMILES	IMPase cell inh	PNC assembly inh	NPSR antag	IMPase Li cell	HPGD inh	ALDH1A1 inh
CCCCCCC(=O)N(O)C1CC(=O)N(c2ccc(Cl)cc2)C1=O (stereo not drawn)	nt	nt	-18.3%	nt	nt	nt
O=C1CSC(c2ccc(F)cc2)N1c1nc2ccccc2s1 (stereo not drawn)	nt	?	-45.0%	9.4%	-7.3%	6.5%
CCN1C(=O)/C(=C/c2cn(C)nc2C)SC1=S	-1.1	30.3	-3.5%[46.1 µM]	30.9%[38.3 µM]	-11.6%	3.98µM*
CCOc1cc2[nH]c(=S)n(CC3CCCO3)c(=O)c2cc1OCC (stereo not drawn)	-13.0	-0.7	-7.8%[46.1 µM]	-16.9%[38.3 µM]	-9.9%	2.51µM*
C#CCn1c(S(=O)(=O)Cc2ccc(C)cc2)nc(-c2ccccc2)c1-c1ccccc1	6.9	?	?	4.5%[38.3 µM]	-18.5%	-11.9%
COC(=O)CSc1nnc(CNC(=O)c2cccs2)n1-c1cc(OC)ccc1OC	?	0.9	4.0%[46.1 µM]	nt	nt	20µM*
COc1ccccc1OS(=O)(=O)c1ccc(NC(C)=O)cc1	nt	nt	-7.0%	6.5%	nt	?
CCOC(=O)c1sc(=S)n(CC)c1N	-9.7	22.5	-6.5%[46.1 µM]	-16.3%[38.3 µM]	-16.2%	5.0%
O=C(CCc1ccccc1)NCCCN1CCOCC1	15.4	17.5	2.0%[46.1 µM]	-3.0%[38.3 µM]	-4.8%	-3.6%
CC(Sc1cnc2ccccc2n1)C(=O)O (stereo not drawn)	?	-5.3	?	12.6µM*	-19.8%	-6.1%
CCCCN=Cc1c(C)[nH]n(-c2ccccc2)c1=S	nt	nt	-55.8%	-5.3%	nt	28.2µM*
Fc1ccccc1Cn1nnc2c(NCCc3ccccn3)ncnc21	?	-29.7	-10.6%[46.1 µM]	1.9%[38.3 µM]	-15.3%	7.94µM*
CCOC(=O)c1sc(=S)n(C)c1NC(=O)c1ccccc1	7.3	?	-16.3%[46.1 µM]	2.9%	8.91µM*	3.55µM*
C/C(CCc1oc2ccc(Cl)cc2c1-c1ccc(C)o1)=N\O	2.0	?	-29.9%[46.1 µM]	26.3%	31.6µM*	4.47µM*
O=C(COC(=O)c1ccco1)Nc1ccc(Br)cc1	2.0	23.1	2.4%[46.1 µM]	-3.4%[38.3 µM]	-9.3%	8.9%
O=c1[nH]c(=O)n([C@@H]2C[C@H](O)[C@H](CO)O2)cc1C(F)(F)F	2.2[20.6 µM]	nt	nt	4.5%	-8.1%	4.8%[20.9 µM]
O=C(Cn1nnc(-c2ccccc2F)n1)NCCc1ccccc1	0.5	-16.2	3.3%[46.1 µM]	-5.6%[38.3 µM]	-24.9%	-9.0%
C=CCSC1=C(C#N)C(c2ccccc2C)CC(=O)N1 (stereo not drawn)	5.6	-18.5	-7.8%[46.1 µM]	12.3%[38.3 µM]	-13.3%	?
CC(=O)C(=Cc1cc(C)n(-c2ccccc2)c1C)C(C)=O	nt	nt	0.8%	3.4%	nt	?
COc1ccc(CN(C(=O)Cc2c[nH]c3ccccc23)C(C(=O)NC2CCCCC2)c2ccc(C)o2)cc1 (stereo not drawn)	-0.5	?	?	13.8%	-18.3%	6.31µM*
Nn1c(Cc2ccccc2F)nnc1SCC(=O)N1CC(=O)Nc2ccccc21	-8.7	-100.0*	-12.0%[46.1 µM]	-1.9%	-17.3%	4.5%
C/C(CC(=O)NCCCN1CCOCC1)=N\NC(=O)COc1cccc2ccccc12	nt	?	11.6%	0.8%	-1.4%	0.6%
O=C(CCc1nc2ccccc2[nH]1)Nc1ccc2c(c1)OCO2	0.4	39.7	-0.3%[46.1 µM]	22.9%[38.3 µM]	-12.6%	10µM*
COc1ccccc1NC(=O)C1=C(C)Nc2nnnn2C1c1ccccc1OC (stereo not drawn)	-3.7	12.3	-10.7%[46.1 µM]	19.1%[38.3 µM]	-5.9%	-6.4%
CC(=O)Nc1ccc(S(=O)(=O)N(c2cccnc2)S(=O)(=O)c2ccc(NC(C)=O)cc2)cc1	?	-18.1	-7.9%[46.1 µM]	-0.7%	11.2µM*	-2.8%
O=C(/C=C/c1ccccc1)NCCSCc1ccccc1Cl	-2.0	-91.1*	-17.1%[46.1 µM]	22.0%	10µM*	2.24µM*
CCCN1C(=O)/C(=C/c2ccc(C)s2)NC1=S	16.8	?	?	3.8%	-15.9%	8.91µM*
